Compound activity from PubChem.
TGFb SMAD3 inh: qHTS for Inhibitors of TGF-b; HepG2 CAGA-GFP TGF-b/SMAD3 reporter, GFP fluorescence, 18 h; TGF-beta stimulated, 500 pg/mL final; Potency, µM (titrated, usually from 46.1 µM), inactives show at the top dose activity, negative = inhibition, usual class: inhibitors; actives 1.2% (n = 410,000); AID 588855, 2011; note: potency is the fitted concentration of half-maximal effect; % is set by controls: 0 for no effect and ±100 for the full control effect; nearly all actives have a fitted effect of over 65% in size
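Per well, imaged GFP fluorescence of HEPG2 CAGA-GFP cells gives the signal; cells get compound, then TGF-beta (500 pg/mL final), 18 h at 37 degrees C; %Activity versus -TGF-beta and +DMSO controls.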
HepG2 viability: qHTS for Inhibitors of TGF-b: Cytotox Counterscreen; HepG2 CAGA-GFP viability, ATP luminescence, 18 h; actives 0.76% (n = 410,000); Potency, µM (doses to about 46.1 µM), without a hit: at the highest dose activity change, negative = cytotoxicity, hits mostly cytotoxic; note: potency is the fitted concentration of half-maximal effect
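HepG2 CAGA-GFP cells (1000/well, DMEM with 1% FBS) received compound, then TGF-beta at 500 pg/mL final, and were incubated 18 hours at 37 degrees C. Viability was read by CellTiter-Glo luminescence. Media-only wells were set as complete cell-killing and DMSO as no toxicity.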
ASM inhibitor: Inhibitors of Secretory Acid Sphingomyelinase (S-ASM): qHTS; AID 504937, 2011; Potency, µM (titrated, usually from 57.5 µM), without a hit: top-dose activity change, negative = inhibition, usual class: inhibitors; Sphingomyelin phosphodiesterase (Homo sapiens), P17405; placental ASM, HMU-PC fluorogenic substrate, 60 min; actives 0.006% (n = 340,000); note: potency is the fitted concentration of half-maximal effect
Target sequence (P17405 47-631 limits assumed): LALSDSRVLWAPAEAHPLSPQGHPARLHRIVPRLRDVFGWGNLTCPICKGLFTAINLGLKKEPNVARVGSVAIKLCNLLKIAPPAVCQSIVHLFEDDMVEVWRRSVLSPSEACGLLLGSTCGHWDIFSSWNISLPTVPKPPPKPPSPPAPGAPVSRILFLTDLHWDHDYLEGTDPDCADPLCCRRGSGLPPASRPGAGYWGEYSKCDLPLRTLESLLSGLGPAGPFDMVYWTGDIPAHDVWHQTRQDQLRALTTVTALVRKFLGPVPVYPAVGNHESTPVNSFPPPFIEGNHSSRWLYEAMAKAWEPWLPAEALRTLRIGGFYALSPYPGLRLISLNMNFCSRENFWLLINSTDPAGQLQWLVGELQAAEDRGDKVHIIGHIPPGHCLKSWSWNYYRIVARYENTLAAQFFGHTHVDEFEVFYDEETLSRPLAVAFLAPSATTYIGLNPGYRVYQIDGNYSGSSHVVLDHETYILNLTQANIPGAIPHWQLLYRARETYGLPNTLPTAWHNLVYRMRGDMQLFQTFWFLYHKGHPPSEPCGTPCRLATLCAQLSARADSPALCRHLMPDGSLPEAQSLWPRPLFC
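HMU-PC0 cleavage (9 uM final) by human placental ASM, 60 min at 37 °C following 10 min compound exposure at RT; stopped at pH 10, fluorescence Ex 386/Em 447 nm.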
DT40 TDP1 no CPT: qHTS for Inhibitors of human tyrosyl-DNA phosphodiesterase 1 (TDP1): qHTS in cells in absence of CPT; DT40 Tdp1-/- hTDP1 cells, no CPT, ATP luminescence, 48 h; actives 15% (n = 420,000); Potency, µM (doses to about 46.2 µM), for inactives: at the highest dose activity change, negative = growth inhibition, most hits filed as inhibitors; note: potency is the fitted concentration of half-maximal effect; % is set by controls: 0 for no effect and ±100 for the full control effect; nearly all actives have a fitted effect of over 55% in size
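Seeded 400 DT40-hTDP1 cells/well (vehicle DMSO, no 20 nM CPT); pinned compounds; ≥48 hr at 37 °C; CellTiter-Glo luminescence as viability measure.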
IL1B secr inh: qHTS for Inhibitors of Inflammasome Signaling: IL-1-beta AlphaLISA Primary Screen; activity change, % at 57.5 µM; actives 4.7% (n = 360,000); THP-1 LPS/ATP IL-1B secretion, AlphaLISA, 16 h; hits give low values; in the data active = activity change below about -50%; inconclusive = mostly about -30% to -49%; note: % is set by controls: 0 for no effect and ±100 for the full control effect
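Secreted IL-1B measured by AlphaLISA bead assay after 16 h compound exposure of THP-1 cells; compounds (final up to 57.5 uM) added 1 h before LPS (250 ng/mL) and ATP (1.25 mM) stimulation; lower signal means less secretion.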
DT40 TDP1 CPT: qHTS for Inhibitors of human tyrosyl-DNA phosphodiesterase 1 (TDP1): qHTS in cells in presence of CPT. chicken DT40 Tdp1-/-;hTDP1 cells + 20 nM CPT, ATP luminescence, 48 h. Potency, µM (top dose mostly 46.2 µM), for inactives: top-dose activity change, negative = growth inhibition, most hits filed as inhibitors. actives 12% (n = 420,000); note: potency is the fitted concentration of half-maximal effect; % is set by controls: 0 for no effect and ±100 for the full control effect; nearly all actives have a fitted effect of over 55% in size
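Cell growth measured by CellTiter-Glo luminescence after a minimum 48 h, 37 C compound exposure with 20 nM CPT in Tdp1-knockout DT40 cells stably expressing hTDP1, seeded 400/well; qHTS titration format.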
Starred values were filed as active, the others as inactive; i = inactive; ? = inconclusive; · = no result given; ! = not confirmed by another sample; [ ] = remark or other dose. A selection: hits, their analogues and other compounds. The true share with any hit is near 19%. Unless noted, calls come from the whole dose curve; as a rule, active = well fitted curve in the direction sought with a large enough effect; inconclusive = small, poorly fitted or top-dose-only effect, or another doubt; inactive = no such curve, though single readings can be large; an effect the other way counts as inactive or inconclusive.

SMILES	TGFb SMAD3 inh	HepG2 viability	ASM inhibitor	DT40 TDP1 no CPT	IL1B secr inh	DT40 TDP1 CPT
COc1ccccc1N1CCN(S(=O)(=O)c2c(C)sc3ncn(CC(=O)Nc4ccc(C(C)C)cc4)c(=O)c23)CC1	2%	3%	·	?	·	?
CCn1c(=O)c(C(=O)Nc2cc(OC)c(OC)c(OC)c2)nc2ccccc21	18%	0%	·	-28%	·	1%
COC(=O)C1CCCN1C(=O)COc1ccc(Cl)cc1Br (configuration not stated)	-25%	-31%	6%	?	8	18µM*
Cn1nc(-c2ccccc2)c(N2CCCCC2)cc1=O	28%	13%	1%	?	-5	-4%
Cc1cccc(C)c1-n1ncc(C(=O)NC2CCCC2)c1C1CCN(C(=O)OC(C)(C)C)CC1	-3%	-6%	·	?	·	?
C=CCNC(=S)Nc1nc2c(cc1C(=O)OCC)CCCC2	-1%	-7%	1%	23µM*	5	?
O=C(NCC1CCN(c2ccc(S(=O)(=O)N3CCOCC3)cc2)CC1)Nc1ccccc1F	12%	8%	-4%	21µM*	-12	?
CCc1ccc2[nH]c(=O)c(CN(Cc3ccco3)Cc3nnnn3Cc3ccco3)cc2c1	-5%	-1%	·	13µM*	·	?
Cc1ccccc1NC(=O)CSC1=Nc2ccccc2C2=NC(CCC(=O)NCc3ccccc3)C(=O)N12 (configuration not stated)	-13%	-36%	·	?	·	-26%
CS(=O)(=O)Nc1c(O)ccc2c1CCC[C@H]2C1=NCCN1	·	·	·	-7%	·	2%
O=C(O)CSc1nc2sc3c(c2c(=O)n1-c1ccccc1)CCC3	-10%	-17%	21%	-28%	41	2%
O=C(O)CSc1c2c(nc3cc(C(=O)Nc4ccc(F)c(Cl)c4)ccc13)CCCC2	9%	-3%	-2%	-9%	1	-2%
Nc1ncccc1OCc1ccc(Cl)c(Cl)c1	-16%	-58%	1%	26µM*	?	?
Cc1ccccc1C1C=C(c2ccc(Cl)cc2)Nc2nnnn21 (configuration not stated)	7%	3%	·	?	·	-28%
Cc1c(/C=N/NC(=O)c2ccc3c(c2)OCO3)cnn1C	0%	-34%	-2%	5%	0	-5%
CC(C)CCNC(=O)c1ccc(CSCc2cccc(F)c2)o1	1%	-16%	3%	-29%	-63*	?
Cc1ccc(C(=O)N(Cc2cc3ccc(F)cc3nc2N2CCC(O)CC2)CC2CCCO2)cc1 (configuration not stated)	·	·	·	-5%	·	2%[9.04 µM]
N#CCC(=O)N1CCN(Cc2ccc3c(c2)OCO3)CC1	-15%	1.6µM*	0%	-6%	-12	6%
CC(=O)Nc1c(Br)cc2c(c1Br)Cc1cc(Br)ccc1-2	?	0%	-6%	13µM*	-15	-28%
CC(=O)Nc1cc(-c2cccc(N)c2)cn2c(-c3ccccc3)cnc12	-12%	-38%	·	?	-4	18µM*
CC/C(=N\NC(=O)c1cc(C)oc1C)c1ccc(OC(F)F)cc1	-13%	-34%	·	?	18	?
CC(C)(C)c1ccc(C(=O)NNC(=S)NC(=O)c2cccnc2)cc1	-1%	-9%	-5%	7.3µM*	83	7.3µM*
COc1ccc(-n2c(C)nc3c(cnn3-c3ccc(C)c(C)c3)c2=O)cc1	-24%	-42%	-4%	15µM*	-7	23µM*
CCc1ccc(NC(=O)CSC2=Nc3ccccc3C3=NC(CCC(=O)NCCc4ccccc4)C(=O)N23)cc1 (configuration not stated)	?	-8%	·	?	·	23µM*
O=C(c1ccccc1)C(Nc1ccccn1)c1ccccc1 (configuration not stated)	-13%	-2%	7%	-19%	-2	-20%
SMILES	TGFb SMAD3 inh	HepG2 viability	ASM inhibitor	DT40 TDP1 no CPT	IL1B secr inh	DT40 TDP1 CPT
CCOC(=O)C1(CCOc2ccccc2)CCN(Cc2cccc(OC)c2O)CC1	-10%	-25%	2%	?	-85*	?
CCc1nc(Nc2ccc(O)cc2)c2oc3ccccc3c2n1	3%	-18%	-9%	?	-89*	?
Cc1ccc(C(=O)N/C(=C\c2ccccc2)C(=O)OCc2ccccc2)cc1	-2%	-15%	·	?	-51*	29µM*
CCCCn1c(-c2ccc(Cl)c(Cl)c2)nc2cc3[nH]c(=O)c(C(C)C)nc3cc21	-8%	3%	i	?	35	?
O=C(NC(=S)N1CCOCC1)c1ccccc1Cl	-24%	3%	3%	18%	-2	-10%
COc1cc(C(CCN2CCCC(C)C2)c2c(OC)cc(OC)c3c(-c4ccccc4)cc(=O)oc23)cc(OC)c1OC (configuration not stated)	-6%	-5%	-9%	18µM*	-10	?
CC(C)c1cc(-c2nc(-c3ccc(Cl)cc3)no2)n[nH]1	?	-90%	·	21µM*	·	21µM*
Cc1ccc(Cl)cc1-c1ccc(C=Nc2ccc(N3CCOCC3)cc2)o1	11µM*	-40%	0%	?	-2	?
COc1ccc(-c2nc3ccccc3n2Cc2ccc(C)cc2)cc1	?	-7%	-23%	?	-26	16µM*
O=C(N[C@@H]1C/C=C\C[C@@H](CC(=O)N(CCO)Cc2ccccc2)C(=O)N[C@@H](c2ccccc2)COC1=O)OCC1c2ccccc2-c2ccccc21	?	3%	-3%	6.5µM*	9	7.3µM*
CCOC(=O)[C@]12CCCC=C1N(Cc1ccccc1)C(=O)[C@H](CC(=O)N1CCN(C(=O)c3ccco3)CC1)C2	·	·	·	-17%	2	?
Cc1ccccc1Cn1c(SCc2ccc(C(=O)NCc3cccs3)cc2)nc2ccncc21	?	-25%	·	18µM*	·	21µM*
O=[N+]([O-])c1ccc(/C=C2\C=Cc3ccccc32)cc1	3%	-9%	·	?	·	8.9µM*
O=C(NCCC1=CCCCC1)c1ccc(Br)o1	-3%	6%	2%	9.2µM*	5	8.2µM*
